{"source": "PubChem BioAssay (EPA / NIEHS)", "note": "Activity calls are given as the source filed them. Rule for the calls: active = hit-call score of the fitted dose curve at least 0.9, where 1 is the maximum; inactive = score below 0.9.", "data": [{"experiment": "CCTE_Deisenroth_5AR_NBTE_acceptor: CCTE's 5alpha-reductase NanoBRET Target Engagement Assay - Autofluorescence Screen, Deisenroth Lab (AID 2284321);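 note: compound fluorescence in the acceptor channel under 460 nm excitation flags autofluorescence artifacts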", "conditions": "actives raise or lower the signal", "protocol": "CCTE_Deisenroth_5AR NBTE (5alpha-reductase NanoBRET Target Engagement Assay) is a cell-based, single-readout assay that uses HEK293T, a human kidney cell line, with measurements taken at 5 hours after chemical dosing in a 384 well plate. This assay includes a primary and secondary screen as well as an autofluorscence screen.CCTE_Deisenroth_5AR NBTE_acceptor is one of four assay components measured from the CCTE_Deisenroth_5AR NBTE assay. It is designed to make measurements of resonant fluorescence generated by bioluminescent energy transfer to a target fluorophore, as detected by fluorescence intensity emission signals using spectrometry technology.Data from the assay component CCTE_Deisenroth_5AR NBTE_acceptor was analyzed into 1 assay endpoint. This assay endpoint, CCTE_Deisenroth_5AR NBTE_acceptor, was analyzed with bidirectional fitting relative to DMSO as the negative control and baseline of activity. Using a type of inducible reporter, gain or loss-of-signal activity can be used to understand changes in the acceptor fluorescence as related to 5alpha-reductase catalytic function. Furthermore, this assay endpoint can be referred to as a secondary readout, because this assay has produced multiple assay endpoints where this one serves an artifact detection function.\nChemicals from the blinded ToxCast library were diluted 1000-fold in DMSO to an assumed nominal concentration of 100 uM. Samples were scanned in three independent runs (n=3) on a multi-mode plate reader at a fixed excitation wavelength of 460 nm with emission filter set at […]. For reference, tracer was included at DMSO-solubilized concentrations of 100 uM (the top tested concentration for each test chemical) and 600 nM (the final working concentration of the tracer probe).", "values": [{"smiles": "CCN(CC)c1ccc2c(-c3ccccc3C(=O)O)c3ccc(=[N+](CC)CC)cc-3oc2c1", "outcome": "inactive"}, {"smiles": "O=Nc1ccc(Nc2ccccc2)cc1", "AC50": "50 µM (active)"}, {"smiles": "CCCCCCCCCCCCCCCC(=O)OC[C@H](O)[C@H]1OC(=O)C(O)=C1O", "outcome": "inactive"}, {"smiles": "CC1CC(OC(=O)c2ccccc2O)CC(C)(C)C1", "note": "(stereo not given)", "outcome": "inactive"}, {"smiles": "CCCCCCCCCCCCCC(=O)O", "outcome": "inactive"}, {"smiles": "CC(C)=CCC[C@](C)(O)[C@@H]1CC=C(C)CC1", "outcome": "inactive"}, {"smiles": "CCN(CC)c1ccc(C(=C2C=CC(=[N+](CC)CC)C=C2)c2ccc(S(=O)(=O)O)cc2S(=O)(=O)[O-])cc1", "AC50": "13 µM (active)"}, {"smiles": "BrC1CCC(Br)C(Br)CCC(Br)C(Br)CCC1Br", "note": "(stereo not given)", "outcome": "inactive"}, {"smiles": "CCCCCCCCCCCCCOS(=O)(=O)O", "AC50": "43.2 µM (active)"}, {"smiles": "CCCCCC(CO)CCC", "note": "(stereo not given)", "outcome": "inactive"}]}]}
